“And” between values parts separate entries of the source, which are not always exact repeats. Identical values can stand only once. About 2,000 (36%) of roughly 5,500 compounds were called active. Inconclusive results (about 18%) are left out. No stated cut-off is given here; in the data, active means normalized growth mostly below about 0.91 (no sharp cut-off); inconclusive means no clear call, values can overlap the other calls; inactive means mostly above about 0.92. The list shows a part of the results.
Test: chemical genetic growth profiling, strain panel (AID 1159580);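 further: tested at 20 µM; growth read once vehicle control cultures reached saturation at 30 °C; 1 = growth at the plate median or of vehicle wells; lower values mean less growth of the strain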
Conditions: S. cerevisiae deletion strains, growth OD

Measured: normalized growth

CC(=O)[C@H]1CCC2C3C[C@H](C)C4=CC(=O)CC[C@]4(C)C3[C@@H](O)C[C@@]21C (stereo partly drawn)
inactive: locus YAL021C, strain ccr4, hits give low values 0.988 | locus YAL026C, strain drs2, hits give low values 0.989 | locus YAL030W, strain snc1, hits give low values 0.986 | locus YBL061C, strain skt5, hits give low values 0.988 | locus YBR009C, strain hhf1, hits give low values 1 | locus YBR021W, strain FUR4, hits give low values 0.979 | locus YBR023C, strain chs3, hits give low values 0.983 | locus YBR171W, strain sec66, hits give low values 0.973 | locus YBR229C, strain ROT2, hits give low values 0.994 | locus YBR231C, strain swc5, hits give low values 0.994 | locus YBR279W, strain paf1, hits give low values 0.99 | locus YCL011C, strain gbp2, hits give low values 0.964 | locus YCL016C, strain dcc1, hits give low values 0.953 | locus YCL029C, strain bik1, hits give low values 0.983 | locus YCL061C, strain MRC1, hits give low values 0.989 | locus YCL069W, strain vba3, hits give low values 0.983 | locus YCR088W, strain abp1, hits give low values 0.98 | locus YDL005C, strain med2, hits give low values 0.984 | locus YDL035C, strain GPR1, hits give low values 1.02 | locus YDL040C, strain nat1, hits give low values 0.987 | locus YDL074C, strain BRE1, hits give low values 0.98 | locus YDL101C, strain DUN1, hits give low values 0.993 | locus YDL134C, strain PPH21, hits give low values 1.01 | locus YDL185W, strain tfp1, hits give low values 0.965 | locus YDL192W, strain arf1, hits give low values 0.981 | locus YDR001C, strain nth1, hits give low values 0.977 | locus YDR069C, strain doa4, hits give low values 1.02 | locus YDR101C, strain arx1, hits give low values 0.989 | locus YDR137W, strain rgp1, hits give low values 0.921 | locus YDR159W, strain sac3, hits give low values 1.01 | locus YDR162C, strain NBP2, hits give low values 0.99 | locus YDR195W, strain ref2 0.997 | locus YDR297W, strain sur2, hits give low values 0.985 | locus YDR318W, strain mcm21, hits give low values 0.988 | locus YDR334W, strain swr1, hits give low values 0.963 | locus YDR335W, strain msn5, hits give low values 0.984 | locus YDR388W, hits give low values 0.986 | locus YDR392W, strain spt3, hits give low values 0.897 | locus YDR502C, strain sam2, hits give low values 0.978 | locus YEL003W, strain gim4, hits give low values 1 | locus YEL037C, strain rad23, hits give low values 0.975 | locus YEL061C, strain CIN8 (second series), hits give low values 0.977 | locus YEL061C, strain CIN8, hits give low values 0.99 | locus YER015W, strain faa2, hits give low values 0.992 | locus YER016W, strain bim1, hits give low values 0.996 | locus YER110C, hits give low values 0.969 | locus YER111C, strain swi4, hits give low values 0.982 | locus YER155C, strain BEM2 (second series), hits give low values 1 | locus YER155C, strain BEM2, hits give low values 0.991 | locus YER167W, strain BCK2, hits give low values 0.986 | locus YFR010W, strain ubp6, hits give low values 0.986 | locus YGL078C, strain dbp3, hits give low values 0.991 | locus YGL086W, strain mad1, hits give low values 1.01 | locus YGL167C, strain pmr1, hits give low values 0.971 | locus YGL173C, strain kem1, hits give low values 0.995 | locus YGL227W, strain vid30, hits give low values 0.978 | locus YGL240W, strain doc1, hits give low values 1.02 | locus YGL248W, strain PDE1, hits give low values 0.984 | locus YGL253W, strain hxk2, hits give low values 0.976 | locus YGR135W, strain pre9, hits give low values 0.939 | locus YGR252W, strain gcn5, hits give low values 1.06 | locus YHR013C, strain ard1, hits give low values 0.945 | locus YHR027C, strain rpn1, hits give low values 0.98 | locus YHR030C, strain SLT2, hits give low values 0.996 and 0.986 | locus YHR079C, strain IRE1 (second series), hits give low values 0.98 | locus YHR079C, strain IRE1, hits give low values 0.966 | locus YHR094C, strain hxt1, hits give low values 0.984 | locus YHR129C, strain ARP1, hits give low values 0.995 | locus YHR142W, strain chs7, hits give low values 0.95 | locus YHR200W, strain rpn10, hits give low values 0.981 | locus YIL066C, strain RNR3, hits give low values 0.993 | locus YIL073C, strain SPO22, hits give low values 0.899 | locus YIL125W, strain kgd1, hits give low values 0.996 | locus YIR030C, strain dcg1, hits give low values 0.975 | locus YJL092W, strain hpr5, hits give low values 0.977 | locus YJL095W, strain BCK1 (second series), hits give low values 0.982 | locus YJL095W, strain BCK1, hits give low values 0.969 and 0.976 | locus YJL115W, strain asf1, hits give low values 0.973 | locus YJL129C, strain trk1, hits give low values 0.959 | locus YJL134W, strain LCB3, hits give low values 0.99 | locus YJL154C, strain vps35, hits give low values 0.972 | locus YJL164C, strain tpk1, hits give low values 0.997 | locus YJL166W, strain qcr8, hits give low values 0.979 | locus YJL168C, strain set2, hits give low values 0.994 | locus YJL187C, strain SWE1 (second series), hits give low values 0.993 | locus YJL187C, strain SWE1, hits give low values 0.985 | locus YJR043C, strain POL32, hits give low values 1.03 | locus YJR066W, strain TOR1, hits give low values 0.925

Source: PubChem BioAssay AID1159580 (chemical genetic matrix, 2015)
